These results are taken from PubChem BioAssay (EPA / NIEHS).

In experiment [1] the target is Estrogen receptor (Homo sapiens) (UniProt P03372). As to the kind of experiment: CCTE_Deisenroth_AIME_384WELL_LUC_Active: CCTE's 384-well Estrogen Receptor Transactivation Assay with AIME metabolic competence (ERTA luciferase; metabolism positive), Deisenroth Lab (AID 2284030; active = hit-call score of the fitted dose curve at least 0.9, where 1 is the maximum). The procedure, abridged:
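VM7Luc4E2 breast cells were given, for 24 hours, medium pre-incubated for 2 hours with parent chemical (0.002-200 uM, 10 concentrations) and alginate-encapsulated phenobarbital/beta-naphthoflavone-induced rat hepatic S9. Luciferase gain of signal was fitted against 17beta-estradiol; n=4 or more.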

The nature of experiment [2]: CCTE_Shafer_MEA_dev_firing_rate_mean: CCTE's Neural Network Formation Assay for Mean Firing Rate, Shafer Lab (AID 2284031).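 For AC50: curve fitted for loss of firing so AC50 reflects decreased mean firing rate.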 In a few lines: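 Rat primary cortical neurons were seeded on multielectrode arrays and treated from plating through day 12, with redosing at each feed. Spontaneous spiking was recorded four times; mean firing rate AUC was fitted downward against DMSO.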

Experiment [3] is described as follows: CCTE_Shafer_MEA_dev_per_burst_spike_percent: CCTE's Neural Network Formation Assay for Percent of Spikes in a Burst, Shafer Lab (AID 2284032).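 For AC50: fitted as a decrease in burst spike percentage below DMSO baseline.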 In a few lines: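 Rat primary cortical neurons on 16-electrode MEA wells, dosed from plating day 0 for 12 days with renewal on DIV 5 and 9; spikes-in-bursts percentage averaged over bursting electrodes, collapsed as AUC across days 5, 7, 9, 12; loss direction versus DMSO.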

Experiment [4] can be described thus: CCTE_Shafer_MEA_dev_active_electrodes_number: CCTE's Neural Network Formation Assay for Number of Active Electrodes, Shafer Lab (AID 2284040; active = hit-call score of the fitted dose curve at least 0.9, where 1 is the maximum;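 for AC50: potency for loss of active electrodes versus DMSO so lower counts are hits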). In a few lines:
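Primary rat cortical neurons on 16-electrode MEA wells, exposed from day 0 through day 12 with compound renewed at DIV 5 and 9 feeds. Active electrodes (mean firing ≥5 spikes/min) counted at DIV 5, 7, 9, 12; trapezoidal AUC across days, loss-of-signal versus DMSO.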

A short description of experiment [5]: CCTE_Shafer_MEA_dev_burst_rate: CCTE's Neural Network Formation Assay for Burst Rate, Shafer Lab (AID 2284042).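 For AC50: potency for loss of burst rate below DMSO control.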 The procedure, abridged:
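Exposure ran continuously over 12 days of network development in rat cortical cultures, with compound refreshed during full media changes on DIV 5 and 9. Single-electrode bursts per recording time, well-mean over active electrodes, trapezoidal AUC across days 5–12, fitted downward relative to DMSO.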

The nature of experiment [6]: CCTE_Shafer_MEA_dev_bursting_electrodes_number: CCTE's Neural Network Formation Assay for Number of Bursting Electrodes, Shafer Lab (AID 2284043; active = hit-call score of the fitted dose curve at least 0.9, where 1 is the maximum;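 for AC50: potency is for loss of bursting electrodes relative to DMSO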). The procedure, abridged:
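Primary rat cortical neurons plated on 16-electrode MEA wells, exposed from day 0 with compound renewed at DIV 5 and 9. Electrodes bursting ≥1 burst per 2 min counted on days 5, 7, 9 and 12; trapezoidal AUC across days, fitted for loss versus DMSO.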

Experiment [7] can be described thus: CCTE_Shafer_MEA_dev_per_burst_interspike_interval: CCTE's Neural Network Formation Assay for Burst Interspike Interval, Shafer Lab (AID 2284044).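 For AC50: potency for a decrease of within-burst interspike interval below DMSO level.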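 Note: mean spike spacing inside bursts as AUC over recordings on days 5 7 9 12.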 The procedure, abridged: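 Mean interspike interval within single-electrode bursts, averaged over bursting electrodes, from rat cortical cultures on MEA plates recorded on days 5, 7, 9 and 12. Continuous compound exposure from plating; trapezoidal AUC fitted downward relative to DMSO.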

Experiment [8] in a line: CCTE_Shafer_MEA_dev_burst_duration_mean: CCTE's Neural Network Formation Assay for Mean Burst Duration, Shafer Lab (AID 2284045). In a few lines:
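Primary rat cortical neurons on 48-well 16-electrode MEA plates, exposed from day 0 with renewal at DIV 5 and 9; spontaneous activity recorded on days 5, 7, 9, 12. Well-mean burst duration across bursting electrodes, collapsed as trapezoidal AUC; DMSO baseline.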

Experiment [9] is described as follows: CCTE_Shafer_MEA_dev_interburst_interval_mean: CCTE's Neural Network Formation Assay for Mean Interburst Interval, Shafer Lab (AID 2284046).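 Note: curve fitted for decrease in interburst interval relative to DMSO.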 In a few lines: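 Primary rat cortical neurons on PEI-coated 48-well MEA plates (laminin added with cells at plating) (16 electrodes/well), exposed from plating day 0 with renewal at DIV 5 and 9. Mean inter-burst interval averaged over bursting electrodes, AUC across days 5, 7, 9, 12; DMSO baseline.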

A short description of experiment [10]: CCTE_Shafer_MEA_dev_inter_network_spike_interval_mean: CCTE's Neural Network Formation Assay for Mean Inter-network Spike Interval, Shafer Lab (AID 2284047).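 For AC50: potency for a decrease in mean inter-network spike interval below DMSO.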 The procedure, abridged:
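Mean time between consecutive network-spike peaks, recorded extracellularly (adaptive spike detection) on DIV 5, 7, 9 and 12, summarized as trapezoidal AUC. Rat cortical cultures on MEAs dosed continuously days 0–12, re-dosed at feeds; loss-of-signal fit relative to DMSO.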

A short description of experiment [11]: CCTE_Shafer_MEA_dev_network_spike_number: CCTE's Neural Network Formation Assay for Number of Network Spikes, Shafer Lab (AID 2284048).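 For AC50: fit as a loss of signal meaning fewer network spikes than DMSO.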 In a few lines:
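Primary rat cortical neurons on PEI/laminin 48-well MEA plates, dosed from plating day 0 for 12 days, renewed at DIV 5 and 9. Network spike counts recorded DIV 5, 7, 9, 12, collapsed as trapezoidal AUC; DMSO baseline.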

The nature of experiment [12]: CCTE_Shafer_MEA_dev_network_spike_peak: CCTE's Neural Network Formation Assay for Mean Number of Electrodes in Network Spike, Shafer Lab (AID 2284049).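 For AC50: fitted for loss of signal meaning fewer electrodes in network spikes than DMSO.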 The procedure, abridged:
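Network-spike peak electrode count from recordings on days 5, 7, 9 and 12 was combined as trapezoidal area under the curve. Rat cortical cultures were treated continuously from plating, with compound renewed at each feed (DIV 5, 9); fits versus DMSO.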

Experiment [13] is described as follows: CCTE_Shafer_MEA_dev_network_spike_duration_std: CCTE's Neural Network Formation Assay for Standard Deviation of Network Spike Duration, Shafer Lab (AID 2284052).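 Note: hits are decreases in network spike duration SD versus DMSO vehicle.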 In a few lines: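 Network spike duration variability was collapsed across recordings on days 5, 7, 9 and 12 by trapezoidal area-under-curve and fitted downward against DMSO. Cultures were rat cortical neurons on PEI-coated MEA plates, dosed continuously from plating, refed with compound DIV 5/9.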

Experiment [14] can be described thus: CCTE_Shafer_MEA_dev_per_network_spike_spike_number_mean: CCTE's Neural Network Formation Assay for Mean Number of Spikes in a Network Spike, Shafer Lab (AID 2284053).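 For AC50: fitted as decrease in spikes per network spike relative to DMSO.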 In a few lines: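 Mean spike count within each network spike, taken in a 0.05 s window at its peak, was recorded on days 5, 7, 9 and 12 and integrated as trapezoidal area under the curve. Rat cortical cultures on MEA plates received continuous compound from day 0, refreshed at medium changes on DIV 5 and 9.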

The nature of experiment [15]: CCTE_Shafer_MEA_dev_per_network_spike_spike_percent: CCTE's Neural Network Formation Assay for Percent of Spikes in a Network Spike, Shafer Lab (AID 2284054). In a few lines: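 Rat primary cortical neurons were grown on 48-well MEA plates (16 electrodes/well), exposed from plating day 0 through day 12, with treatment renewed on DIV 5 and 9. Percent of spikes within 0.05 s network-spike peaks was measured, summarised as AUC across days 5, 7, 9, 12.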

Experiment [16] in a line: CCTE_Deisenroth_AIME_384WELL_CTox_Active: Cytotoxicity Assessment (CTOX) in CCTE's 384-well Estrogen Receptor Transactivation Assay with AIME metabolic competence (metabolism positive), Deisenroth Lab (AID 2284037; active = hit-call score of the fitted dose curve at least 0.9, where 1 is the maximum;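 note: chemicals first conditioned 2 h by alginate-bound induced rat liver S9 before cells; activity means signal loss indicating cell death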). In a few lines:
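Chemicals pre-incubated 2 hours with alginate-immobilised phenobarbital/beta-naphthoflavone-induced male Sprague Dawley rat liver S9, then conditioned medium applied 24 hour to VM7Luc4E2 cells. Viability by fluorogenic protease substrate; 10-point series 0.002 - 200 uM.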

Experiment [17] in a line: CCTE_Deisenroth_AIME_384WELL_CTox_Inactive: Cytotoxicity Assessment (CTOX) in CCTE's 384-well Estrogen Receptor Transactivation Assay without AIME metabolic competence (metabolism negative), Deisenroth Lab (AID 2284039; active = hit-call score of the fitted dose curve at least 0.9, where 1 is the maximum;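 note: cell viability via live-cell protease substrate cleaved to fluorescent probe; loss of fluorescence signal means loss of viability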). The procedure, abridged: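 Fluorescent protease-substrate viability readout after 24 h exposure of VM7Luc4E2 cells to conditioned medium. Chemicals (0.002–200 uM) first sat 2 h over alginate-water beads, no S9. Data fitted bidirectionally, loss of signal meaning viability loss.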

A further experiment relates to DIO2 (gene 1734). As to the kind of experiment: CCTE_GLTED_hDIO2: CCTE's human Deiodinase 2 (DIO2) Inhibition Assay, Great Lakes Toxicology and Ecology Division (GLTED) Lab (AID 2284050; active = hit-call score of the fitted dose curve at least 0.9, where 1 is the maximum). In a few lines:
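hDIO2 enzyme + test chem, 3 h → free iodide from substrate; step 2: Sandell-Kolthoff (Ce IV reduction by As, iodide-catalysed), spectrophotometric read. Triplicate plates; DMSO = baseline.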

For a further experiment, the system named is DIO3 (gene 1735). As to the kind of experiment: CCTE_GLTED_hDIO3: CCTE's human Deiodinase 3 (DIO3) Inhibition Assay, Great Lakes Toxicology and Ecology Division (GLTED) Lab (AID 2284055; active = hit-call score of the fitted dose curve at least 0.9, where 1 is the maximum;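 note: potency is for inhibition seen as loss of released iodide signal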). The procedure, abridged:
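Absorbance from the Sandell-Kolthoff reaction reports iodide released by human DIO3 during a 3-hour incubation with chemical. Inhibition scored as signal loss against DMSO controls.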

“And” between values parts separate entries of the source, which are not always exact repeats. Identical values can stand only once. Inconclusive results are not listed. A structure can be active in one record and inactive in another. The source made the active and inactive calls. Rule for the calls, unless noted: active = hit-call score of the fitted dose curve at least 0.9, where 1 is the maximum; inactive = score below 0.9.

Sequence of Estrogen receptor (Homo sapiens) (P03372 whole entry, looked up): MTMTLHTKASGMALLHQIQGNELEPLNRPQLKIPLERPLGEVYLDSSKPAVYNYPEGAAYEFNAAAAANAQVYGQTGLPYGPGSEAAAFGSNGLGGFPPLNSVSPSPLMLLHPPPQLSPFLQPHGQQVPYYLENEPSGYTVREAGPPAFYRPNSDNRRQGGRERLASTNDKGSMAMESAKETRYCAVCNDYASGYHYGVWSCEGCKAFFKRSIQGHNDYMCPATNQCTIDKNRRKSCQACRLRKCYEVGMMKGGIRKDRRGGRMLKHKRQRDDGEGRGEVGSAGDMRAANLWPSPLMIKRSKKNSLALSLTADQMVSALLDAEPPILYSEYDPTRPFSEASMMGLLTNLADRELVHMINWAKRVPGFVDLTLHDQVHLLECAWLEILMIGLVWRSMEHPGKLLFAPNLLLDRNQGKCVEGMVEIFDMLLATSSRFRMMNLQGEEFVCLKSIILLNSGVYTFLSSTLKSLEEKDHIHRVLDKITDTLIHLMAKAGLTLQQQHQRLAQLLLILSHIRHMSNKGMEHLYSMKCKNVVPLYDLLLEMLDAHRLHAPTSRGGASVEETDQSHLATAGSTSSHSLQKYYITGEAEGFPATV

One may read the AC50 as the concentration at which the activity in the assay is half-maximal. For `O=C(Nc1ccccc1-c1ccc(Cl)cc1)c1cccnc1Cl`, the outcome in [1], in experiment [2], in [3], in experiment [4], in [5] and in experiment [6] was inactive. In addition, the molecule was classed as inactive in experiment [7], in [8], in [9], in experiment [10], in experiment [11] and in experiment [12]. Further, the outcome in [13], in experiment [14] and in experiment [15] was inactive. Also, the concentration at half-maximal activity (AC50) in experiment [2] was 4.96 µM (active); in experiment [3] it was 9.36 µM (active); in [4] it was 9.92 µM (active); in experiment [5], 4.18 µM (active) and 3.1 nM (active); in [6], 7.09 µM (active); in experiment [7], 5.35 µM (active). Besides, the AC50 was 2.59 µM (active) in [9]; 0.01 µM (active) in [10]; 9.92 µM (active) in [12]; 1.14 µM (active) in experiment [13]; 1.13 µM (active) in experiment [14].

As for `CCOP(=O)(OCC)Oc1nc(Cl)c(Cl)cc1Cl`, the result in experiment [1], in experiment [2], in [3], in [4], in [5] and in [7] was inactive. The molecule was called inactive in experiment [8], in experiment [9], in [10], in experiment [11], in experiment [12] and in [13]. The call in [14] and in [15] was inactive. Also, the AC50 is 1.39 µM (active) and 15 µM (active) in [3]; 904 nM (active) and 8.09 µM (active) in experiment [4]; 852 nM (active) and 6.59 µM (active) in experiment [6]; 2.98 µM (active) in experiment [11]; 3.32 µM (active) and 9.79 µM (active) in [12]; 2.98 µM (active) in experiment [13]. The concentration at half-maximal activity (AC50) in experiment [14] is 3.09 µM (active) and 15 µM (active); in [15], 7.07 µM (active).

Take `CC(C)Nc1nc(Cl)nc(NC(C)C)n1`: in experiment [1], the outcome was inactive.

Take `CC1(C)CON(Cc2ccccc2Cl)C1=O`: the molecule was classed as inactive in [1].

As to `CN=C=S`, the result in [1], in experiment [16] and in [17] was inactive.

As to `COCc1cnc(C2=NC(C)(C(C)C)C(=O)N2)c(C(=O)O)c1` (stereo not given), the call in [1], in experiment [16] and in [17] was inactive.

On to `CCOP(=S)(OCC)Oc1nc(Cl)n(C(C)C)n1`, for which the call in [1], in experiment [16] and in experiment [17] was inactive.

As to `Clc1cccc(C(Cl)(Cl)Cl)n1`, in experiment [1], the molecule was classed as inactive.

In the case of `CC(C)=CC1C(C(=O)OCc2coc(Cc3ccccc3)c2)C1(C)C` (stereo not given), the result in experiment [1], in experiment [2], in experiment [3], in [16], in experiment [17] and in experiment [4] was inactive. Also, the molecule was classed as inactive in [5], in experiment [6], in experiment [7], in experiment [8], in experiment [9] and in [10]. For the same molecule, the outcome in experiment [11], in experiment [12], in experiment [13], in experiment [14] and in experiment [15] was inactive. The AC50 in the experiment with DIO2 (gene 1734) was 38.5 µM (active); in the experiment on DIO3 (gene 1735), 40.5 µM (active).

On to `Nc1c(Cl)c(Cl)nc(C(=O)O)c1Cl`, for which the AC50 in experiment [1] was 41.7 µM (active). For the same molecule, the molecule was classed as inactive in experiment [16] and in experiment [17].

As to `N#Cc1c(Cl)cccc1Cl`, the call in experiment [1], in experiment [16] and in experiment [17] was inactive.
